# In PubChem BioAssay:
# Activity calls are given as the source filed them. Unless noted, the rule behind the calls is not given here.
# Key:
# [1] = resazurin metabolic signal in HepG2 cells – cell-based, resazurin fluorescence, 24 h, PK04 Diversity Set, profiling panel (AID 1172); conditions: HepG2 viability, higher = more signal
# [2] = budding yeast growth changes without added modifier – OD600, strain BY4716, 24 h, basal condition, primary screen (AID 1173); conditions: S. cerevisiae BY4716 growth, OD600, 24 h; higher = more signal, called active from +8 up or from −8 down
# [3] = viability profiling in MM1S myeloma cells – cell-based, resazurin fluorescence, basal, 24 h, PK04 Diversity Set, profiling panel (AID 1174); conditions: higher = more signal, called active from +8 up or from −8 down;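 note: MM1S multiple myeloma cell line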
# [4] = target: Dihydroorotate dehydrogenase (quinone), mitochondrial (Plasmodium falciparum (isolate 3D7)) (UniProt Q08210); test: inhibition of P. falciparum DHODH – biochemical, C-terminal His tag, absorbance 600 nm, primary screen (AID 1175); conditions: PfDHODH enzyme, DCIP absorbance 600 nm; higher = more signal, called active from +8 up or from −8 down;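 note: recombinant parasite enzyme with a five histidine tag at its C terminus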
# Sequence of Dihydroorotate dehydrogenase (quinone), mitochondrial (Plasmodium falciparum (isolate 3D7)) (Q08210 whole entry, looked up): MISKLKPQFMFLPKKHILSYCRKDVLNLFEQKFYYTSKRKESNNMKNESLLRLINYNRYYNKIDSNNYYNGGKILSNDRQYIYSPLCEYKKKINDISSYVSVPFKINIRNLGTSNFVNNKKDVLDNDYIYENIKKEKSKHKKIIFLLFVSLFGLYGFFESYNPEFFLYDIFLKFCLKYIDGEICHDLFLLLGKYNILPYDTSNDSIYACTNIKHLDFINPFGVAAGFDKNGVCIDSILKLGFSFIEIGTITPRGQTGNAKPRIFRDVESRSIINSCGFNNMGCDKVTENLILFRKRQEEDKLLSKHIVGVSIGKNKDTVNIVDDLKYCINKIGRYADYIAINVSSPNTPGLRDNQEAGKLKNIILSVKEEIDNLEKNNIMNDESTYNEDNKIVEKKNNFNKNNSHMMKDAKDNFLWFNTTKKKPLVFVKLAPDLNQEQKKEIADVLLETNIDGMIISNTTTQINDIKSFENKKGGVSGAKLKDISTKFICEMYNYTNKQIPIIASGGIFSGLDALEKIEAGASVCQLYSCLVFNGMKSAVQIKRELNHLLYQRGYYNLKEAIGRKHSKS
# [5] = inhibition of PAO1 biofilm formation – strain PAO1, LB-PBS medium, absorbance 600 nm, primary screen (AID 1176); conditions: P. aeruginosa PAO1 growth/biofilm, A600, 12 h; higher = more signal
# [6] = growth modulation of vineyard yeast isolate – strain RM11-1a, OD600, basal, 24 h, primary screen (AID 1177);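 note: cultures grown under basal conditions with no added stressor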; conditions: S. cerevisiae RM11-1a growth, OD600, 24 h; higher = more signal, called active from +8 up or from −8 down
# [7] = growth of efflux-deficient E. coli DRC39 – strain DRC39, OD650, 24 h, E. coli filamentation inducers, primary screen (AID 1178);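 note: growth measured as culture turbidity by optical density at 650 nm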; conditions: E. coli DRC39 acrAB, higher = more signal, called active from +8 up or from −8 down
# [8] = growth of efflux-deficient E. coli DRC39 – strain DRC39, OD650, 48 h, E. coli filamentation inducers, primary screen (AID 1179);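 note: screen aims at cell division blockers that make cells filament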; conditions: E. coli DRC39 delta-acrAB growth, higher = more signal, called active from +8 up or from −8 down
# [9] = viability profiling in RPMI8226 myeloma cells – cell-based, resazurin fluorescence, basal, 24 h, PK04 Diversity Set, profiling panel (AID 1180); conditions: higher = more signal;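 note: RPMI8826 multiple myeloma cell line at 5000 cells per well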
# [10] = target: E3 ubiquitin-protein ligase XIAP (Homo sapiens) (UniProt P98170); test: small molecules binding XIAP protein – biophysical, small-molecule microarray, fluorescence 635 nm, primary screen (AID 1181); conditions: higher = more signal;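 note: score merges 667 nm emission and signal to noise over triplicate slides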
# Sequence of E3 ubiquitin-protein ligase XIAP (Homo sapiens) (P98170 whole entry, looked up, the tested form may be a part): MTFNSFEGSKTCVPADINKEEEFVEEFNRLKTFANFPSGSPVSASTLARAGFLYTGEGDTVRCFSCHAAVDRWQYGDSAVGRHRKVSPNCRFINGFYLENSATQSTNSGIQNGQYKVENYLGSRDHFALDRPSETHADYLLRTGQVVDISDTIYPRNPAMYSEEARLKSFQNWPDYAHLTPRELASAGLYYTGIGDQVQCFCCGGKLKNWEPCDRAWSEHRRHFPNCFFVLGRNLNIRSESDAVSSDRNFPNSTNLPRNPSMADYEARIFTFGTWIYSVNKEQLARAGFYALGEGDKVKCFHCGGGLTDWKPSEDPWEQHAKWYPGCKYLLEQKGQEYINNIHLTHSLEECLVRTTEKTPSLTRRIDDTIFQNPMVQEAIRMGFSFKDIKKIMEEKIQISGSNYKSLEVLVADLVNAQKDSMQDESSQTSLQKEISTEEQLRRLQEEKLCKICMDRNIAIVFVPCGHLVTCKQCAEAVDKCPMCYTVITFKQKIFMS
# [11] = tested on: XIP peptide (Xip251-270) binding; test: XIP fragment 251-270 binding compounds – biochemical, small-molecule microarray, fluorescence 635/667 nm, 0.1 µg/mL protein, primary screen (AID 1182); conditions: fluorescent protein binding, 635 nm, higher = more signal, called active from +8 up or from −8 down
# [12] = tested on: XIP peptide (Xip251-270); test: compounds binding XIP fragment 251-270 – biochemical, small-molecule microarray, fluorescence 635/667 nm, 0.5 µg/mL protein, primary screen (AID 1183); conditions: fluorescence 635 nm, higher = more signal
# [13] = blood-stage malaria parasite viability loss – strain 3D7, DAPI fluorescence, 100 nL, primary screen (AID 1184);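 note: parasites grown inside human red blood cells in medium with human serum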; conditions: P. falciparum 3D7 growth, 3 d, higher = more signal
# [14] = target: Homeobox protein Hox-A13 (Mus musculus) (UniProt Q62424); test: disruptors of Hoxa13 oligonucleotide interaction – biochemical, fluorescence polarization, labeled oligonucleotide, primary screen (AID 1185); conditions: Hoxa13:DNA binding, 15 min, higher = more signal, called active from +8 up or from −8 down
# Sequence of Homeobox protein Hox-A13 (Mus musculus) (Q62424 whole entry, looked up): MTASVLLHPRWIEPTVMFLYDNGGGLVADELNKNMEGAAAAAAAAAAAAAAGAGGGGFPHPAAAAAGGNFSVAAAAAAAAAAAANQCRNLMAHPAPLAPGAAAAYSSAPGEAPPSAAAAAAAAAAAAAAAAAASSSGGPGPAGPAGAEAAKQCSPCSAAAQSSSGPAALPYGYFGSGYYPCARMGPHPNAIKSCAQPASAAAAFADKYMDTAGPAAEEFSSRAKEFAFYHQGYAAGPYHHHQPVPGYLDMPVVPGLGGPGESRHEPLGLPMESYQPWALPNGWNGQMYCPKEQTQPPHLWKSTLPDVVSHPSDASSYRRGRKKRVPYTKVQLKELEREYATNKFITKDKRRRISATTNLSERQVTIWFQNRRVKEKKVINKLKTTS
# [15] = blockers of DNA damage checkpoint Chk1 activation – imaging, HeLa, hydroxyurea, phospho-Chk1 antibody, percent positive cells, primary screen (AID 1186); conditions: hydroxyurea-induced phospho-Chk1 immunofluorescence imaging, higher = more signal
# [16] = blockers of DNA damage checkpoint Chk1 activation – imaging, HeLa, hydroxyurea, phospho-Chk1 nuclear intensity, primary screen (AID 1187); conditions: hydroxyurea-induced phospho-Chk1 immunofluorescence imaging, higher = more signal
SMILES,z-score [1],z-score [2],z-score [3],composite z-score [4],z-score [5],z-score [6],z-score [7],z-score [8],z-score [9],composite z-score [10],composite z-score [11],composite z-score [12],z-score [13],z-score [14],z-score [15],z-score [16]
CN1C(=O)C2C=CC(C(O)c3ccccc3)N(Nc3ccccc3)C2C1=O (stereo unspecified),-1.05,-0.506 (inactive),-1.83 (inactive),0.0323 (inactive),1.67 (inactive),0.166 (inactive),-1.17 (inactive),-1.29 (inactive),-1.52,0.0651,0.599 (inactive),0.357,-0.206,-2.83 (inactive),0.861 (inactive),0.163 (inactive)
CN(C)C(=O)[C@@]1(Cc2ccccc2)N=C(c2ccc(OCCCO)cc2)O[C@H]1c1ccccc1N=[N+]=[N-],-0.697,-1.27 (inactive),-3.56 (inactive),0.2 (inactive),0.0533 (inactive),-0.0844 (inactive),0.754 (inactive),0.579 (inactive),-5.06,0.15,-0.111 (inactive),0.651,-1.93,-4.88 (inactive),-0.524 (inactive),-0.793 (inactive)
COc1ccc(C(O)C2C=CC3C(=O)NC(=O)C3N2Nc2ccccn2)c2ccccc12 (stereo unspecified),-1.07,-0.33 (inactive),-0.782 (inactive),0.977 (inactive),1.26 (inactive),0.75 (inactive),-0.272 (inactive),-0.571 (inactive),-1.24,0.246,0.123 (inactive),-0.034,0.8,-1.97 (inactive),0.141 (inactive),-0.22 (inactive)
CC(C)C[C@@H]1NC(=O)[C@H]2C[C@@H](C(=O)NCCCCCCN(C)C)[C@@H](c3ccc(O)cc3)N2C1=O,-0.447,-0.476 (inactive),-0.671 (inactive),-0.687 (inactive),-0.214 (inactive),-0.217 (inactive),0.0306 (inactive),0.152 (inactive),-1.26,0.125,1.2 (inactive),0.876,1.26,-1.57 (inactive),0.731 (inactive),0.387 (inactive)
COC(=O)[C@@]1(Cc2ccc(OC)cc2)[C@H]2c3cc(C(=O)N(C)C)n(CCN4CNCC4=O)c3C[C@H]2CN1C(=O)c1ccccc1,0.642,0.124 (inactive),0.622 (inactive),-0.72 (inactive),0.371 (inactive),-0.188 (inactive),0.479 (inactive),-0.318 (inactive),0.777,0.597,0.384 (inactive),-0.144,-1.23,-4.73 (inactive),-0.648 (inactive),-0.397 (inactive)
Cc1ccc(S[C@]2(C(=O)NC(C)C)CC(=O)N(Cc3ccccc3Cl)[C@@H]2c2ccc(CO)cc2I)cc1,0.36,-3.93 (inactive),-2.83 (inactive),-0.766 (inactive),0.723 (inactive),-1.89 (inactive),0.0051 (inactive),-0.465 (inactive),-2.24,-0.074,0.226 (inactive),0.293,0.906,-3.31 (inactive),0.244 (inactive),0.723 (inactive)
O=C1O[C@H](c2ccccc2)[C@H](c2ccccc2)N2[C@H]1[C@@H](C(=O)Nc1nc3ccccc3s1)[C@]1(C(=O)Nc3ccc(C#CCCO)cc31)[C@H]2c1ccc(OCCO)cc1,-0.251,1.2 (inactive),0.527 (inactive),-1.6 (inactive),1.85 (inactive),1.67 (inactive),-0.567 (inactive),0.161 (inactive),-1.3,0.0637,0.497 (inactive),0.769,-1.19,1.37 (inactive),-0.239 (inactive),-0.262 (inactive)
O=C1NC(=O)C2C1C=CC(C(O)c1cccc3ccccc13)N2Nc1ccccn1 (stereo unspecified),-0.692,0.268 (inactive),-1.74 (inactive),0.305 (inactive),0.226 (inactive),0.798 (inactive),-0.334 (inactive),0.638 (inactive),-0.94,0.276,-0.219 (inactive),0.395,0.181,-1.71 (inactive),-0.146 (inactive),-0.382 (inactive)
COc1ccc(C(O)C2C=CC3C(=O)NC(=O)C3N2Nc2ccccn2)cc1 (stereo unspecified),-0.396,0.0843 (inactive),-0.285 (inactive),0.91 (inactive),0.366 (inactive),0.31 (inactive),-0.276 (inactive),-0.401 (inactive),-0.721,-0.893,-1.2 (inactive),0.658,0.557,-1.88 (inactive),0.723 (inactive),0.51 (inactive)
COC(=O)c1c(CC[C@@H](CO)NC(=O)N[C@H](Cn2cc(Cc3ccccc3)nn2)C(C)C)oc(C(C)=O)c1C(=O)OC,-0.61,-1.64 (inactive),-0.0537 (inactive),-3.09 (inactive),0.656 (inactive),-0.705 (inactive),1.58 (inactive),0.582 (inactive),-0.193,-0.121,0.369 (inactive),-0.0446,-1.99,-0.701 (inactive),1.02 (inactive),1.38 (inactive)
COCCOC(=O)N1C(=O)[C@@]2(c3cc(C#CCCO)ccc31)[C@H](C(=O)N1CCN(c3ncccn3)CC1)[C@H]1C(=O)O[C@H](c3ccccc3)[C@H](c3ccccc3)N1[C@@H]2c1ccccc1OCCO,0.906,0.674 (inactive),0.399 (inactive),-0.237 (inactive),-0.116 (inactive),1.36 (inactive),0.111 (inactive),-0.776 (inactive),0.485,-0.0312,0.954 (inactive),0.655,-2.28,-1.58 (inactive),-0.0632 (inactive),0.111 (inactive)
